Screening data as filed in PubChem BioAssay.
Compounds with a hit are over-represented: about 3.8% of the library has one in this group of screens.
HT1080 IDH1KD tx – qHTS for induction of synthetic lethality in tumor cells producing 2HG: qHTS for the HT-1080-IDH1KD cell line. HT-1080 IDH1 knockdown viability, ATP luminescence, 48 h. AID 686971, 2013. actives 2% (n = 360,000). Potency, µM (doses to about 46.1 µM), for the others: top-dose activity, negative = toxicity, most hits filed as cytotoxic;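 note: 0% = DMSO wells and -100% = cell-free medium wells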
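Using the IDH1-knockdown HT-1080 line run in the same batch and compound series as the NT line, viability after 48 h at 37 °C was determined by CellTiter-Glo luminescence and expressed as % activity.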
HepG2 viability – qHTS for Inhibitors of TGF-b: Cytotox Counterscreen; HepG2 CAGA-GFP viability, ATP luminescence, 18 h; Potency, µM (titrated, usually from 46.1 µM), without a hit: at the highest dose activity change, negative = cytotoxicity, hits mostly cytotoxic; actives 0.76% (n = 410,000); AID 588856, 2011
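CellTiter-Glo luminescence gave cytotoxicity after 18 hours at 37 degrees C. The cells were HepG2 CAGA-GFP in 1% FBS DMEM, stimulated with 500 pg/mL TGF-beta after compound addition. %Activity was normalised to no-cell wells (complete cell-killing) and DMSO (no toxicity), and curves were fitted and classified.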
TGFb inhibitor – qHTS for Inhibitors of TGF-b; Potency, µM (top dose mostly 46.1 µM), inactives show at the highest dose activity, negative = inhibition, usual class: inhibitors; HepG2 CAGA-GFP TGF-b/SMAD3 reporter, GFP fluorescence, 18 h; TGF-beta stimulated, 500 pg/mL final; AID 588855, 2011; actives 1.2% (n = 410,000); note: % is set by controls: 0 for no effect and ±100 for the full control effect; nearly all actives have a fitted effect of over 65% in size
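HEPG2 CAGA-GFP reporter cells (1000/well, DMEM with 1% FBS) received compounds, then recombinant TGF-beta at 500 pg/mL final for 18 hours at 37 degrees C. Per-cell GFP summed per well was normalised to unstimulated and stimulated DMSO controls before curve fitting.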
S2 tox – Viability Counterscreen for Primary qHTS for Inhibitors of ATXN expression; S2 cells (HEK-293 line with an ATXN2-luciferase reporter) viability, CellTiter-Fluor protease fluorescence, 24 h; actives 0.49% (n = 400,000); AID 651635, 2014; Potency, µM (doses to about 56.7 µM), most hits filed as cytotoxic; note: nearly all actives have a fitted effect of over 40% in size
HT1080-NT tox – qHTS for induction of synthetic lethality in tumor cells producing 2HG: qHTS for the HT-1080-NT fibrosarcoma cell line | HT-1080-NT fibrosarcoma viability, CellTiter-Glo ATP luminescence, 48 h | actives 1.6% (n = 360,000) | Potency, µM (highest dose often 46.1 µM), for the others: top-dose activity, negative = less viability, most hits filed as cytotoxic;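 note: NT is the 2HG producing partner of a matched IDH1 knockdown line; 0% = DMSO-treated cells and -100% = media-only wells without cells; nearly all actives have a fitted effect of over 55% in size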
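HT-1080-NT fibrosarcoma cells (2HG-overproducing), 750 cells/well in RPMI with 5% FBS, dosed after 2 h and incubated 48 h at 37C. CellTiter-Glo luminescence normalized to DMSO and no-cell wells; concentration-response curves fitted and classed.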
ATXN2 expr inh – Primary qHTS for Inhibitors of ATXN expression; HEK-293 ATXN2-luciferase reporter, luminescence, 24 h; Potency, µM (titrated, usually from 57 µM), for the others: at the top dose activity change, negative = inhibition, actives largely listed as inhibitors; actives 0.72% (n = 360,000); note: % is set by controls: 0 for no effect and ±100 for the full control effect; nearly all actives have a fitted effect of over 55% in size
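ATXN2-luciferase reporter cells (luciferase flanked by upstream and downstream ATXN2 gene portions) were treated 24 h at 37 °C with compounds at up to 57 uM. SteadyGlo luminescence gave expression; GF-AFC fluorescence gave viability.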
Numbers without * were called inactive; [ ] = dose if it differs, or a comment. Calls come from the whole dose curve; as a rule, active = well fitted curve in the direction sought with a large enough effect; inconclusive = small, poorly fitted or top-dose-only effect, or another doubt; inactive = no such curve, though single readings can be large; an effect the other way counts as inactive or inconclusive. Potency is the fitted concentration of half-maximal effect.

What do the screens show for `COC(=O)C1=C(c2cc3ccccc3s2)C[C@@H]2CC[C@H]1N2C(=O)N1CCCCC1`?
HT1080 IDH1KD tx: 8.2µM*; HepG2 viability: -7%; TGFb inhibitor: inconclusive; S2 tox: inconclusive; HT1080-NT tox: inconclusive; ATXN2 expr inh: -32%

Results for CC[C@@H]1[C@@H](C)O[C@@](O)([C@@H](C)[C@H](O)[C@H](C)[C@H]2OC(=O)C=CC=C[C@@H](C)[C@@H]([C@@H](C)[C@@H](O)[C@H](C)[C@@]3(O)C[C@H](O[C@H]4C[C@H](O)[C@H](O)[C@H](C)O4)[C@H](CC)[C@@H](C)O3)OC(=O)C=CC=C[C@@H]2C)C[C@H]1O[C@H]1C[C@H](O)[C@H](O)[C@H](C)O1 ?
ATXN2 expr inh: 0.97µM*

What do the screens show for `CCCCCCn1c(=O)c(C(=O)Nc2ncccc2C)c(O)c2ccccc21`?
HT1080 IDH1KD tx: inconclusive; HepG2 viability: -22%; TGFb inhibitor: 9%; S2 tox: inactive; HT1080-NT tox: inconclusive

What do the screens show for `COC(=O)C1CN(C#N)N(c2ccc(Cl)cc2)C12c1ccccc1-c1ccccc12` (centres undefined)?
HT1080 IDH1KD tx: 3.7µM*; HepG2 viability: 3.5µM*; TGFb inhibitor: 5µM*; S2 tox: 4µM*; HT1080-NT tox: 3.3µM*; ATXN2 expr inh: 4µM*

Results for Cc1ccc(NC(=O)C2CCCN(C(=O)c3cnn(-c4ccccc4)c3-n3cccc3)C2)cc1 (centres undefined) ?
HepG2 viability: -9%; TGFb inhibitor: inconclusive; S2 tox: inactive; ATXN2 expr inh: -10%

How did C=C1CCN(C(CC(C)C)C(=O)Nc2ccc(OC)cc2)S(=O)(=O)c2ccccc21 (centres undefined) do in these assays?
HepG2 viability: -17%; TGFb inhibitor: inconclusive

How did c1ccc2c(CN3CCCCC3)c[nH]c2c1 do in these assays?
HT1080 IDH1KD tx: -4%; HepG2 viability: -29%; TGFb inhibitor: 0%; S2 tox: inactive; HT1080-NT tox: -1%; ATXN2 expr inh: -10%

What do the screens show for `OC1(c2ccc(Cl)cc2)CCN(Cc2c[nH]c3ccccc23)CC1`?
HT1080 IDH1KD tx: 18µM*; HepG2 viability: -38%; TGFb inhibitor: inconclusive; S2 tox: inactive; HT1080-NT tox: 18µM*; ATXN2 expr inh: inconclusive

What do the screens show for `C[C@H]1CCC[C@H](O)CCCCCc2cc(O)cc(O)c2C(=O)O1`?
HT1080 IDH1KD tx: inconclusive; HepG2 viability: -58%; TGFb inhibitor: inconclusive; S2 tox: inactive; HT1080-NT tox: -18%; ATXN2 expr inh: inconclusive

How did COc1cc2c(cc1/C=C/[N+](=O)[O-])OCO2 do in these assays?
HT1080 IDH1KD tx: 8.2µM*; HepG2 viability: -61%; TGFb inhibitor: inconclusive; S2 tox: 28µM*; HT1080-NT tox: 4.1µM*; ATXN2 expr inh: -8%[11.3 µM]

What do the screens show for `CCCCn1c(=O)c(C(=O)Nc2ncccc2C)c(O)c2ccccc21`?
HT1080 IDH1KD tx: 16µM*; HepG2 viability: -18%; TGFb inhibitor: 8%; S2 tox: inactive; HT1080-NT tox: 23µM*; ATXN2 expr inh: -15%

How did CCOc1ccc(S(=O)(=O)Nc2cccc(C(=O)N3CCN(c4ccccn4)CC3)c2)cc1 do in these assays?
HT1080 IDH1KD tx: -18%; HepG2 viability: 0%; TGFb inhibitor: -12%; S2 tox: inconclusive; HT1080-NT tox: -5%

What do the screens show for `CC(C)c1oc(=O)cc2c1[C@@H](O)[C@H]1OC(=O)[C@@]3(C)CC[C@@H](O)[C@@]2(C)C13` (some centres undefined)?
HT1080 IDH1KD tx: inconclusive; HepG2 viability: -25%; TGFb inhibitor: 2µM*; S2 tox: inconclusive; HT1080-NT tox: inconclusive; ATXN2 expr inh: 13µM*

What do the screens show for `C[C@H]1CN([C@@H](C)CO)C(=O)c2cc(-c3cccnc3)cnc2O[C@H]1CN(C)Cc1ccc(Oc2ccccc2)cc1`?
HT1080 IDH1KD tx: -15%; HepG2 viability: -20%; TGFb inhibitor: -11%; S2 tox: inconclusive; HT1080-NT tox: 0%; ATXN2 expr inh: -26%

Results for CC(=O)O[C@H]1C[C@@H]2OC3C=C(C)CCC3(C)[C@@]1(C)[C@@]21CO1 (some centres undefined) ?
HepG2 viability: 2%; TGFb inhibitor: 1.3µM*; S2 tox: inconclusive; HT1080-NT tox: inconclusive; ATXN2 expr inh: inconclusive

What do the screens show for `C[C@H]1CCC[C@@H](O)CCC/C=C/c2cc(O)cc(O)c2C(=O)O1`?
HT1080 IDH1KD tx: 8.9µM*; HepG2 viability: -57%; TGFb inhibitor: inconclusive; S2 tox: inconclusive; HT1080-NT tox: inconclusive; ATXN2 expr inh: 14µM*

Results for Cc1nc2cc(C(F)(F)F)ccc2n1C1CCN(Cc2nnnn2Cc2ccc3c(c2)OCO3)CC1 ?
HT1080 IDH1KD tx: 29µM*; HepG2 viability: -37%; TGFb inhibitor: inconclusive; S2 tox: inactive; HT1080-NT tox: 23µM*; ATXN2 expr inh: -26%

Results for Cc1c(P(=S)(c2ccccc2)c2ccccc2)[n+]2ccccc2n1C/C=C/c1ccccc1 ?
HepG2 viability: 20µM*; TGFb inhibitor: inconclusive; S2 tox: 14µM*; ATXN2 expr inh: inconclusive

What do the screens show for `Cc1nc2cc(C(F)(F)F)ccc2n1C1CCN(Cc2nnnn2Cc2cccs2)CC1`?
HT1080 IDH1KD tx: -23%; HepG2 viability: -24%; TGFb inhibitor: -3%; S2 tox: inactive; HT1080-NT tox: -12%; ATXN2 expr inh: 22%

What do the screens show for `N[C@@H](Cc1ccc(Oc2cc(I)c(O)c(I)c2)c(I)c1)C(=O)O`?
S2 tox: inactive; ATXN2 expr inh: 3%

Results for CC(Cc1ccccc1)NCC(=O)Nc1cc(N(C)C)nc2ccccc12 (centres undefined) ?
HT1080 IDH1KD tx: 23µM*; HepG2 viability: 8%; TGFb inhibitor: -19%; S2 tox: inactive; HT1080-NT tox: inconclusive; ATXN2 expr inh: -3%

What do the screens show for `CC(=O)N(C)c1cccc(-c2ccnc3c(C(=O)c4cccs4)cnn23)c1`?
ATXN2 expr inh: 76%
